Rows were chosen to be rich in hits. Some 2.4% of all compounds tested hit in one or more screens of this group.
D2 PAM-1: Beta-Arrestin HTS for Positive Allosteric Modulators of the Human D2 Dopamine Receptor: Potentiators; D(2) dopamine receptor (Homo sapiens), P14416; 360,000 tested, 0.23% active; DiscoveRx D2 beta-arrestin cells, luminescence, 90 min; 100% = 57 uM dopamine signal; potentiation, % (concentration not given with the values); in the data active means potentiation above about 50%
Target sequence (P14416 whole entry, looked up): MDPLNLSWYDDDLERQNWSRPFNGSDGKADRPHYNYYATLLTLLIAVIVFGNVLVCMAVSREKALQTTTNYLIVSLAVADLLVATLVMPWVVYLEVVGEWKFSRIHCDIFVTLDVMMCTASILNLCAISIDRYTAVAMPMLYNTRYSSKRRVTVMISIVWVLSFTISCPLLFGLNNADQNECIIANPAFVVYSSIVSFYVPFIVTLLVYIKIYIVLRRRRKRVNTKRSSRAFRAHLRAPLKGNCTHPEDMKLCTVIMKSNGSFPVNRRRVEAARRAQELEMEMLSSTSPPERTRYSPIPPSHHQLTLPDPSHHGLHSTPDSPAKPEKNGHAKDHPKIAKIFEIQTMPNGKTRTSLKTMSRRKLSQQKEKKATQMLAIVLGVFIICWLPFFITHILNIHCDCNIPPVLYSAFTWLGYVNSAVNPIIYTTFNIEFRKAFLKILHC
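PathHunter D2 cells, attached overnight at 37 deg C, received compound in DMSO plus dopamine at EC20 (50 nM final) for 90 min at 37 deg C. Beta-arrestin recruitment was read as luminescence after 1 h with detection reagent at ambient temperature.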
D2 ag-1: Beta-Arrestin HTS for Positive Allosteric Modulators of the Human D2 Dopamine Receptor: Agonists; 360,000 tested, 0.084% active; DiscoveRx PathHunter D2 beta-arrestin, luminescence, 90 min; 100% = 57 uM dopamine signal; AID 624465, 2012; activation, % (concentration not given with the values); in the data active means activation above about 40%
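DiscoveRx PathHunter D2 beta-arrestin cells (2,100/well) attached overnight, then compound-stimulated 90 min at 37 C in HBSS/10 mM HEPES/0.1% Tween-20 buffer; beta-galactosidase complementation read by luminescence after 1 h at ambient temperature. Dopamine 57 uM final (EC100) as control.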
D2 PAM-2: HTS Assay for Positive Allosteric Modulators of the Human D2 Dopamine Receptor: Primary Screen for Potentiators | HEK293 T-REx D2, calcium flux, EC20 dopamine potentiation | D(2) dopamine receptor (Homo sapiens), P14416 | 340,000 tested, 0.34% active | potentiation, % at 10 µM | AID 485347, 2010;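 active means potentiation over 3 SD above the plate norm, cut at about 30% in these data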; further: 0% is about no effect
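Primary screen. Calcium kinetics in induced HEK293 T-REx D2 cells: compound pre-addition 180 s, EC20 dopamine, 180 s more.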
D2 antagonist: HTS Assay for Allosteric Antagonists of the Human D2 Dopamine Receptor: Primary Screen for Antagonists. D(2) dopamine receptor (Homo sapiens), P14416. HEK293 TREx D2 cells, calcium flux, dopamine EC80. inhibition, % at 10 µM. 340,000 tested, 2% active. AID 485344, 2010; in the data active means inhibition above about 30%; inactive means below that, where a call was filed; further: 0% is about no effect
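Tetracycline-induced HEK293 T-REx cells expressing D2 force-coupled to calcium signalling were dye-loaded, exposed to compound for 180 s, then challenged with an EC80 of dopamine; calcium flux was followed kinetically for a further 180 s.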
D2 ag-2: HTS Assay for Allosteric Agonists of the Human D2 Dopamine Receptor: Primary Screen for Agonists; D(2) dopamine receptor (Homo sapiens), P14416; HEK293 T-REx D2 cells, calcium flux agonist mode; activation, % at 2 µM; 340,000 tested, 0.53% active;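 active means activation over 3 SD above normal in the single-dose calcium agonist read, cut at about 30% in these data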; further: 0% is about no effect
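Calcium-flux readout, 1 cycle/sec over 180 s following compound pin transfer, in inducible HEK293 Trex D2 cells (force-coupled); dopamine controls included. Positive calcium responses during this window marked compounds as potential agonists.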
* hit, by the source's call; ? = inconclusive; . = no result given.

SMILES	D2 PAM-1	D2 ag-1	D2 PAM-2	D2 antagonist	D2 ag-2
CC(=O)N1CCN(c2ccc(NCc3ccc(C)s3)cc2)CC1	5.1	?	12.1	50.0*	0.9
CCN1CCN(c2nc3ccccn3c(=O)c2/C=C(\C#N)S(=O)(=O)c2ccccc2)CC1	-21.3	-8.4	-4.6	33.6*	-0.6
OCCN1CCN(Cc2cc(Cl)c3cccnc3c2O)CC1	-24.3	0.5	-9.3	3.1	-0.3
CCc1nnc(SCc2cccc(F)c2)c2cc3sc(C)cc3n12	.	.	-2.8	.	-0.3
CCc1ccc(NC(=O)CC2C(=O)N(c3ccc(OC)cc3)C(=O)N2Cc2ccc(OC)cc2)cc1 (stereo unspecified)	.	.	-6.9	.	0.3
CC(=O)OC(C)CS(=O)(=O)c1ccccc1 (stereo unspecified)	0.2	-3.1	25.9	30.2*	0.0
Cc1ccccc1C(=O)Nc1nc(-c2ccc(Br)cc2)ns1	.	.	-18.2	.	-0.2
Cc1cccc(C(=O)O/N=C(\N)Cc2ccc([N+](=O)[O-])cc2)c1	148.1*	?	5.7	15.7	0.4
CC(=O)OC[C@@H]1CN(Cc2ccccc2)C[C@H](n2cnc3c(N(C)C(C)C)ncnc32)O1	-10.1	-3.4	.	.	.
CCSc1nc2ccccc2n1CCC(=O)O	3.8	-1.8	-7.2	44.7*	-2.3
CCOc1cc(C(=O)NCCN2CCOCC2)cc(OCC)c1OCC	-13.1	-3.4	41.8*	18.5	-1.7
CCC(CC)C(=O)Nc1cc(-c2cccc(C)c2)nn1-c1ccccc1	.	.	-10.3	.	-1.2
CCCc1nnc(-c2cc(OC)c(OC)c(OC)c2)o1	11.8	-2.6	8.8	30.0*	-1.0
CC1=CC2=NC(=O)CC(C)(C(=O)N(CC(=O)NC3CCCC3)c3cc(C)cc(C)c3)N2C=C1 (stereo unspecified)	-7.4	0.8	9.6	60.2*	-0.1
COc1cccc(C2CC(c3ccc(Cl)cc3Cl)n3nc(N)nc3N2)c1 (stereo unspecified)	-4.2	6.4	15.2	-0.3	0.0
COc1cc([C@@H]2OC[C@@H]3[C@H]2CO[C@@H]3c2ccc3c(c2)OCO3)ccc1O	-5.4	0.0	.	.	.
COC(=O)c1ccc(C)c(NC(=O)c2ccc(CN3CCc4ccccc4C3)cc2)c1	-26.2	-8.0	-28.7	77.9*	22.0
Cn1cccc([N+](=O)[O-])c1=O	-15.8	-4.5	.	.	.
CC[C@H](C)[C@H](NC(=O)[C@H](Cc1ccc(O)cc1)NC(=O)[C@@H](N)C(C)C)C(=O)N[C@@H](Cc1cnc[nH]1)C(=O)N1CCC[C@H]1C(=O)N[C@@H](Cc1ccccc1)C(=O)O	-4.2	5.9	7.3	33.8*	1.6
COc1cc(CNc2ncc(-c3ccc(Br)cc3)n2C)cc(OC)c1OC	-3.9	-0.3	-10.9	2.3	-1.0
CN(CC(=O)Nc1cc(S(=O)(=O)N2CCCC2)ccc1Cl)Cc1ccc2c(c1)OCO2	-7.5	-2.1	-16.3	31.7*	-0.6
CCOc1ccc(OCCNC2CCCC2)cc1	-4.7	-4.0	-3.4	15.6	-0.1
COC(=O)CC(NS(=O)(=O)c1cccs1)c1cccc2ccccc12 (stereo unspecified)	-2.9	-2.1	2.1	45.9*	0.0
Cc1nnc2c3ccccc3nc(N3CCN(c4cccc(Cl)c4)CC3)n12	.	.	9.8	.	0.8
Cc1ccc(OCC(=O)Nc2ccc(O)c(-c3nc4ccccc4o3)c2)cc1	-11.2	0.7	32.1*	-0.1	0.5
O=C(c1cnccn1)N1CCCC(N2CCN(c3cccc(Cl)c3)CC2)C1 (stereo unspecified)	-19.7	5.2	-2.8	7.7	36.8*
CC(=O)Nc1ccc(NC(=O)COC(=O)c2ccccc2SCC(=O)N2CCCC2)cc1	0.1	-0.6	-3.4	14.3	0.5
COc1ccc(C(=O)N2CCC(C(=O)N3CCN(c4ccc(OC)cc4)CC3)CC2)cc1	1.7	-1.1	2.7	5.4	1.0
